From PubChem BioAssay AID1159580 (chemical genetic matrix, 2015)
“And” between values parts separate entries of the source, which are not always exact repeats. Equal entries are not always repeated. Out of some 5,500 compounds screened, about 2,000 (36%) were called active. Inconclusive results (about 18%) are left out. Rule as the data show it: active = normalized growth mostly below about 0.91 (no sharp cut-off); inconclusive = no clear call, values can overlap the other calls; inactive = mostly above about 0.92. Some of the results follow.

Assay: chemical genetic growth profiling, strain panel (AID 1159580);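 also: tested at 20 µM; growth read once vehicle control cultures reached saturation at 30 °C; 1 = growth at the plate median or of vehicle wells; lower values mean less growth of the strain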
Conditions: S. cerevisiae deletion strains, growth OD

Measured: normalized growth

CC(=O)OCC(=O)[C@@]1(O)CCC2C3CCC4=CC(=O)CC[C@]4(C)C3[C@@H](O)C[C@@]21C (stereo partly drawn)
inactive: locus YAL013W, strain DEP1, active compounds read low 1.01 | locus YAL021C, strain ccr4, active compounds read low 1.03 | locus YAL026C, strain drs2, active compounds read low 1.02 | locus YAL030W, strain snc1, active compounds read low 1.04 | locus YBL061C, strain skt5, active compounds read low 1.03 | locus YBR009C, strain hhf1, active compounds read low 0.99 | locus YBR021W, strain FUR4, active compounds read low 0.999 | locus YBR023C, strain chs3, active compounds read low 1.02 | locus YBR171W, strain sec66, active compounds read low 1.04 | locus YBR229C, strain ROT2, active compounds read low 1 | locus YBR231C, strain swc5, active compounds read low 0.999 | locus YBR279W, strain paf1, active compounds read low 1.01 | locus YCL011C, strain gbp2, active compounds read low 1.01 | locus YCL016C, strain dcc1, active compounds read low 1.04 | locus YCL029C, strain bik1, active compounds read low 1 | locus YCL069W, strain vba3, active compounds read low 1 | locus YCR088W, strain abp1, active compounds read low 1.02 | locus YDL005C, strain med2, active compounds read low 1.01 | locus YDL035C, strain GPR1, active compounds read low 1.01 | locus YDL040C, strain nat1, active compounds read low 1.01 | locus YDL074C, strain BRE1, active compounds read low 1.01 | locus YDL101C, strain DUN1, active compounds read low 1.01 | locus YDL134C, strain PPH21, active compounds read low 1.01 | locus YDL185W, strain tfp1, active compounds read low 1.01 | locus YDL192W, strain arf1, active compounds read low 1 | locus YDR001C, strain nth1, active compounds read low 1.01 | locus YDR069C, strain doa4, active compounds read low 1.04 | locus YDR101C, strain arx1, active compounds read low 0.994 | locus YDR137W, strain rgp1, active compounds read low 1.05 | locus YDR150W, strain NUM1, active compounds read low 1.01 | locus YDR159W, strain sac3, active compounds read low 0.997 | locus YDR162C, strain NBP2, active compounds read low 1.01 | locus YDR195W, strain ref2 1.02 | locus YDR297W, strain sur2, active compounds read low 0.997 | locus YDR318W, strain mcm21, active compounds read low 0.998 | locus YDR334W, strain swr1, active compounds read low 1.01 | locus YDR335W, strain msn5, active compounds read low 1.02 | locus YDR388W, active compounds read low 1 | locus YDR392W, strain spt3, active compounds read low 1.04 | locus YDR502C, strain sam2, active compounds read low 0.996 | locus YEL003W, strain gim4, active compounds read low 1.01 | locus YEL037C, strain rad23, active compounds read low 1.02 | locus YEL061C, strain CIN8 (second series), active compounds read low 1.01 | locus YEL061C, strain CIN8, active compounds read low 1.01 | locus YER015W, strain faa2, active compounds read low 1.01 | locus YER016W, strain bim1, active compounds read low 1.05 | locus YER110C, active compounds read low 0.998 | locus YER111C, strain swi4, active compounds read low 1.01 | locus YER155C, strain BEM2 (second series), active compounds read low 1.02 | locus YER155C, strain BEM2, active compounds read low 1.01 | locus YER167W, strain BCK2, active compounds read low 1.01 | locus YFR010W, strain ubp6, active compounds read low 0.984 | locus YGL078C, strain dbp3, active compounds read low 0.99 | locus YGL086W, strain mad1, active compounds read low 1.01 | locus YGL167C, strain pmr1, active compounds read low 1.02 | locus YGL173C, strain kem1, active compounds read low 1.02 | locus YGL227W, strain vid30, active compounds read low 1.01 | locus YGL240W, strain doc1, active compounds read low 1 | locus YGL248W, strain PDE1, active compounds read low 1 | locus YGL253W, strain hxk2, active compounds read low 1.02 | locus YGR135W, strain pre9, active compounds read low 0.986 | locus YGR252W, strain gcn5, active compounds read low 0.947 | locus YHR013C, strain ard1, active compounds read low 1.04 | locus YHR027C, strain rpn1, active compounds read low 1.03 | locus YHR030C, strain SLT2, active compounds read low 1.01 and 0.978 | locus YHR079C, strain IRE1 (second series), active compounds read low 1 | locus YHR079C, strain IRE1, active compounds read low 0.976 | locus YHR094C, strain hxt1, active compounds read low 0.995 | locus YHR129C, strain ARP1, active compounds read low 1.01 | locus YHR142W, strain chs7, active compounds read low 1.03 | locus YHR200W, strain rpn10, active compounds read low 1 | locus YIL066C, strain RNR3, active compounds read low 1.01 | locus YIL073C, strain SPO22, active compounds read low 1.04 | locus YIL125W, strain kgd1, active compounds read low 0.996 | locus YIR030C, strain dcg1, active compounds read low 1 | locus YJL092W, strain hpr5, active compounds read low 1.02 | locus YJL095W, strain BCK1 (second series), active compounds read low 1.03 | locus YJL095W, strain BCK1, active compounds read low 1.01 and 0.971 | locus YJL115W, strain asf1, active compounds read low 1.01 | locus YJL129C, strain trk1, active compounds read low 1.04 | locus YJL134W, strain LCB3, active compounds read low 1.01 | locus YJL154C, strain vps35, active compounds read low 1.01 | locus YJL164C, strain tpk1, active compounds read low 1.01 | locus YJL166W, strain qcr8, active compounds read low 1.01 | locus YJL168C, strain set2, active compounds read low 0.993 | locus YJL187C, strain SWE1 (second series), active compounds read low 1 | locus YJL187C, strain SWE1, active compounds read low 1.01 | locus YJR043C, strain POL32, active compounds read low 1.02 | locus YJR066W, strain TOR1, active compounds read low 0.931 | locus YKL009W, strain mrt4, active compounds read low 1.01 | locus YKL068W, active compounds read low 0.997 | locus YKL085W, strain MDH1 (second series), active compounds read low 1 | locus YKL085W, strain MDH1, active compounds read low 1 | locus YKL160W, strain elf1, active compounds read low 1.04 | locus YKR001C, strain vps1, active compounds read low 0.997 | locus YKR026C, strain gcn3, active compounds read low 1 | locus YKR091W, strain srl3, active compounds read low 1.01 | locus YLL001W, strain dnm1, active compounds read low 1.01 | locus YLL026W, active compounds read low 1.01 | locus YLL041C, strain sdh2, active compounds read low 1.03 | locus YLR027C, strain aat2, active compounds read low 1.02 | locus YLR039C, strain RIC1, active compounds read low 1.02 | locus YLR058C, strain SHM2, active compounds read low 0.996 | locus YLR102C, strain apc9, active compounds read low 0.995 | locus YLR113W, strain HOG1, active compounds read low 0.992 | locus YLR221C, strain rsa3, active compounds read low 0.985 | locus YLR258W, strain gsy2, active compounds read low 1.03 | locus YLR262C, strain YPT6 (second series), active compounds read low 1 | locus YLR262C, strain YPT6, active compounds read low 1.04 | locus YLR268W, strain sec22, active compounds read low 0.998 | locus YLR320W, strain mms22, active compounds read low 1 | locus YLR330W, strain CHS5, active compounds read low 1.01 | locus YLR342W, strain FKS1 (second series), active compounds read low 0.998 | locus YLR342W, strain FKS1, active compounds read low 1.02 | locus YLR357W, strain rsc2, active compounds read low 1.03 | locus YLR370C, strain arc18, active compounds read low 1.02 | locus YLR371W, strain rom2, active compounds read low 0.994 | locus YLR384C, strain iki3, active compounds read low 1.02 | locus YLR418C, strain cdc73, active compounds read low 0.994 | locus YML016C, strain PPZ1, active compounds read low 1 | locus YML032C, strain rad52, active compounds read low 1 | locus YML120C, strain ndi1, active compounds read low 1 | locus YML124C, strain tub3, active compounds read low 0.998 | locus YMR058W, strain fet3, active compounds read low 1.03 | locus YMR078C, strain ctf18, active compounds read low 1 | locus YMR125W, strain sto1, active compounds read low 1.03 | locus YMR129W, active compounds read low 1.02 | locus YMR205C, strain PFK2, active compounds read low 1.03 | locus YMR223W, strain ubp8, active compounds read low 0.98 | locus YMR231W, strain pep5, active compounds read low 1.02 | locus YMR307W, strain GAS1, active compounds read low 0.984 | locus YNL067W, strain RPL9B, active compounds read low 1.01 | locus YNL071W, strain lat1, active compounds read low 1 | locus YNL183C, strain NPR1, active compounds read low 0.954 | locus YNL209W, strain ssb2, active compounds read low 1.02 | locus YNL233W, strain BNI4, active compounds read low 1 | locus YNL248C, strain rpa49, active compounds read low 1.03 | locus YNL250W, strain rad50, active compounds read low 0.982 | locus YNL271C, strain bni1, active compounds read low 0.993 | locus YNL298W, strain CLA4, active compounds read low 0.995 | locus YNL307C, strain MCK1, active compounds read low 1 | locus YNL322C, strain KRE1 (second series), active compounds read low 1.04 | locus YNR049C, strain mso1, active compounds read low 1.02 | locus YNR052C, strain pop2, active compounds read low 0.996 | locus YOL012C, strain htz1 0.732 | locus YOL147C, strain pex11, active compounds read low 0.992 | locus YOR001W, strain rrp6, active compounds read low 0.986 | locus YOR061W, strain CKA2, active compounds read low 1.01 | locus YOR069W, strain VPS5, active compounds read low 1.01 | locus YOR070C, strain gyp1, active compounds read low 1.03 | locus YOR080W, strain dia2, active compounds read low 1.02 | locus YOR083W, strain WHI5, active compounds read low 1.05 | locus YOR106W, strain vam3, active compounds read low 1.05 | locus YOR136W, strain idh2, active compounds read low 0.994 | locus YOR144C, strain elg1, active compounds read low 0.997 | locus YOR184W, strain ser1, active compounds read low 1 | locus YOR231W, strain MKK1, active compounds read low 0.992 | locus YOR265W, strain rbl2, active compounds read low 1 | locus YOR270C, strain vph1, active compounds read low 1.03 | locus YOR290C, strain snf2, active compounds read low 1.06 | locus YOR316C, strain cot1, active compounds read low 0.995 | locus YPL051W, strain arl3, active compounds read low 1 | locus YPL055C, strain LGE1, active compounds read low 1 | locus YPL078C, strain atp4, active compounds read low 1.04 | locus YPL106C, strain sse1, active compounds read low 1.04 | locus YPL240C, strain hsp82, active compounds read low 1.01 | locus YPL241C, strain CIN2, active compounds read low 1.01 | locus YPL256C, strain CLN2, active compounds read low 0.968 | locus YPR119W, strain clb2, active compounds read low 0.999 | locus YPR141C, strain kar3, active compounds read low 1.01 | locus YPR163C, strain tif3, active compounds read low 1 | locus YPR167C, strain met16, active compounds read low 1 | strain wtn01, active compounds read low 0.997
